# Source: PubChem BioAssay (NCATS)
# Activity calls are given as the source filed them. The call rests on the fitted dose curve; in most records, active means well fitted activation curve with a large enough effect; inconclusive means small, poorly fitted or top-dose-only effect; inactive means flat fitted curve, though single readings scatter.
# Experiment: Confirmation and Secondary Assay for Modulators of Hemoglobin Beta Chain Splicing at IVS2 705 locus (AID 930)
# Settings: HeLa EGFP-705 splicing reporter, GFP fluorescence, 48 h; series mostly up to 46.1 µM
# Excerpt: NIH Chemical Genomics Center [NCGC] NIH Molecular Libraries Screening Centers Network [MLSCN] MLSCN Grant: 1 X01 MH080684-01 PI Name: Dr. Ryszard Kole NCGC Assay Overview: Modulation of Alternative Splicing as Therapy Abnormal splicing is associated with a number of diseases, including cancer and genetic diseases such as cystic fibrosis, muscular dystrophy and beta-thalassemia. Alteration of disease associated splicing patterns provides a promising target for treatment. […] Mutations in the second intron of the b-globin gene at positions 654 or 705 are clinically relevant and cause mis-splicing which results in an out of frame gene product. […] EGFP-705 HeLa Cells as screen system. HeLa cell lines were stably transfected with a construct in which the EGFP (enhanced green fluorescent protein) cDNA was interrupted by the second intron of the beta-globin gene (IVS2-705). The ISV2 intron contains mutations which cause mis-splicing of EGFP and premature termination of EGFP which results in a nonfluorescent protein product. […] Expression of the transgene was driven by the CMV promoter. We concluded that a low molecular weight compound, which restored correct splicing of intron 2 would also generate functional EGFP protein, resulting in a fluorescent signal. Thus, the HeLa cells that express the EGFP-705 construct can be used for validation of splice site specificity of compounds identified in primary screening of the ISV2 654 construct.
# NCGC Assay Protocol Summary: Confirmatory Screening. Freshly thawed HeLa EGFP-705 cells were seeded in 5 ul of optimem media (Invitrogen) containing 2 % fetal calf serum (Hyclone) and 1x penicillin/streptomycin (Invitrogen) at a concentration of 500 cells per well in 1536-well plates. Cells were incubated overnight at 37C in 5% CO2. The next day, cells were treated with DMSO, 500 nM antisense ISV2 654 PNA control oligo, or library compound and allowed to grow at 37C in 5% CO2 for 2 days. The PNA oligo blocked the mutation site in the intron and allowed proper (wild type) splicing to occur, resulting in full length EGFP expression and also allowed for optimization of the assay parameters. Plates were read in the Acumen Explorer (TTP Labtech) using 488 nm laser excitation and 500-520 nm emission PMT filter in a 1 x 8 uM capture mode. Fluorescnet objects ranging in size from 5 to 250 uM were measured and the total peak GFP intensity for each well was used for data analysis. Keywords: Thalassemia, beta-thalassemia, beta-globin, EGFP, ISV2 654, ISV2 705, SSO, PNA, antisense, splicing, MLSMR, MLSCN, NIH Roadmap, qHTS, NCGC
row,Compound,outcome
1,O=C(O)CC[N+](=O)[O-],inactive
2,CC(=O)[O][Hg][c]1ccccc1,inactive
3,C#CC1(O)CCC2C3CCC4=CC(=O)CCC4(C)C3CCC21C (stereo not given),inactive
4,COc1ccc(C(c2ccc(OC)cc2)C(Cl)(Cl)Cl)cc1,inactive
5,CCC(=O)OC1CCC2C3CCC4=CC(=O)CC[C@@]4(C)C3CC[C@]12C (stereo not given in full),inactive
6,NC(N)=NOCCC(N)C(=O)O (stereo not given),inactive
7,CC(Cc1ccc(O)cc1)NCC(O)c1cc(O)cc(O)c1 (stereo not given),inactive
8,CCCCCCCCCCCCCCCC[N+](C)(C)C,inactive
9,Cc1cc(O)ccc1Cl,inactive
10,O=C(O)CCCOc1ccc(Cl)cc1Cl,inactive
11,CC[C@@]1(O)C(=O)OCc2c1cc1n(c2=O)Cc2cc3ccccc3nc2-1,inactive
12,COC(C)(C)CCCC(C)C/C=C/C(C)=C/C(=O)OC(C)C (stereo not given),inactive
13,NCCc1c[nH]c2ccccc12,inactive
14,Cc1nccc2c1[nH]c1ccccc12,inactive
15,O=C1CCCN1CC#CCN1CCCC1,inactive
